Laboratory results published in PubChem BioAssay (Tox21).
Results filed as inconclusive are left out. The source made the active and inactive calls. Unless noted, calls come from the whole dose curve.

Legend:
[1] = Nuclear factor erythroid 2-related factor 2/antioxidant responsive element (Nrf2/ARE) small molecule agonists: qHTS cell viability counter screen in human keratinocytes (AID 1919968; active = well fitted curve in the direction sought with a large enough effect in the repeat runs; an effect the other way counts as inactive or inconclusive; note: nearly all actives have a fitted effect of over 55% in size; note: potency is the fitted concentration of half-maximal effect)
Procedure, shortened: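 Viability counter-screen: KeratinoSens reporter cells, DMSO-delivered compounds, 23 h at 37 C, CellTiter-Fluor fluorescence.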

[2] = Nuclear factor erythroid 2-related factor 2/antioxidant responsive element (Nrf2/ARE) small molecule agonists: luciferase reporter gene qHTS assay in human keratinocytes (AID 1919969); note: nearly all actives have a fitted effect of over 35% in size; note: potency is the fitted concentration of half-maximal effect
[3] = G protein-coupled receptor (GPCR) small molecule agonists, calcium flux assay: HEK293 wild type cell line counter screen (AID 1920065)
Procedure, shortened: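 In this agonist-mode screen, ATP is the positive control and DMSO the vehicle. Cells grow 18 h before a 1 h dye incubation at 37 C; signal is taken at Ex/Em 480/540 over 3 min.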

[4] = p53 small molecule agonists, cell-based qHTS assay with rat liver microsomes (AID 1963578)
Procedure, shortened: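 p53RE-bla cells were exposed to compounds together with rat liver microsomes (0.5 mg/mL final) and NADPH (0.5 mg/mL final) for 16 h at 37 C, then read by LiveBLAzer beta-lactamase fluorescence after 2 h at room temperature.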

[5] = p53 small molecule agonists, cell-based qHTS assay with human liver microsomes: qHTS cell viability counter screen (AID 1963579); note: nearly all actives have a fitted effect of over 45% in size
Procedure, shortened: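 p53RE-bla cells (4,000/well) were pre-incubated 5 h at 37 C, then given compounds in DMSO plus human liver microsomes (0.5 mg/mL final) and NADPH (0.5 mg/mL final) for 16 h at 37 C. Viability was read by CellTiter-Glo luminescence.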

[6] = p53 small molecule agonists, cell-based qHTS assay: qHTS cell viability counter screen (AID 1963581); note: nearly all actives have a fitted effect of over 45% in size
Procedure, shortened: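 Compounds are pinned onto HCT-116 p53RE-bla cells and left 16 h at 37 C. Following the reporter FRET read, ATP is quantified by CellTiter-Glo luminescence after 30 min at room temperature.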

[7] = p53 small molecule agonists, cell-based qHTS assay (AID 1963582; active = well fitted activation curve with a large enough effect in the signal ratio in the repeat runs, not every such curve was filed as active; the % refers to the signal ratio; note: potency is the fitted concentration of half-maximal effect)
Procedure, shortened: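 Agonist activity was scored from beta-lactamase FRET fluorescence in p53RE-bla cells treated 16 h at 37 C with compounds in DMSO, substrate incubation being 2 h at room temperature.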

[8] = molecular target: 5-hydroxytryptamine receptor 2A (Homo sapiens) (UniProt P28223); assay: 5-hydroxytryptamine receptor 2A (HTR2A) small molecule agonists, cell-based qHTS assay (AID 1963587); note: nearly all actives have a fitted effect of over 30% in size; note: potency is the fitted concentration of half-maximal effect
Procedure, shortened: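 CHO cells stably expressing human HTR2A, plated 18 h, loaded with calcium dye 1 h at 37 C. Agonist mode: compounds added and intracellular calcium fluorescence recorded kinetically for 2 min at 1 sec intervals.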

[9] = cAMP Responsive Elements (CRE) small molecule agonists, cell-based qHTS assay (AID 1963590)
Procedure, shortened: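 FRET-based beta-lactamase readout (LiveBLAzer B/G, 2 h RT) quantified CRE activation in HEK 293T CRE-bla cells after 3 h treatment with DMSO-dissolved compounds.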

[10] = molecular target: D(2) dopamine receptor (Homo sapiens) (UniProt P14416); assay: Dopamine D2 receptor (DRD2) small molecule antagonists, cell-based qHTS assay (AID 1963595; active = well fitted inhibition curve with a large enough effect in the signal ratio in the repeat runs, with a control signal flat; the % refers to the signal ratio)
Procedure, shortened: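 HTRF cAMP read-out at 665 and 620 nm emission (340 nm excitation). Antagonist mode: compounds were tested against 12 nM quinpirole in DRD2-HEK293 cells, with 200 nM NKH477 raising cAMP and 0.1 mM Ro20-1724 blocking its breakdown.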

[11] = molecular target: KiSS-1 receptor (Homo sapiens) (UniProt Q969F8); assay: Human kisspeptin (KISS1R) small molecule agonists, calcium flux assay in KISS1R-HEK293 cells (AID 1920064; active = well fitted curve in the direction sought with a large enough effect in the repeat runs; an effect the other way counts as inactive or inconclusive)
Procedure, shortened: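 Intracellular calcium mobilization in KISS1R-HEK293 cells was recorded by fluorescence (Ex/Em 480/540) for 3 min following compound addition to cells pre-loaded 1 h with calcium dye.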

[12] = p53 small molecule agonists, cell-based qHTS assay with human liver microsomes (AID 1963577)
Procedure, shortened: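 p53RE-bla reporter cells were pre-incubated 5 h at 37 C, then treated with compounds plus human liver microsomes (0.5 mg/mL final) and NADPH (0.5 mg/mL final) for 16 h at 37 C. Beta-lactamase activity was read by LiveBLAzer fluorescence after 2 h at room temperature.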

[13] = p53 small molecule agonists, cell-based qHTS assay with rat liver microsomes: qHTS cell viability counter screen (AID 1963580); note: nearly all actives have a fitted effect of over 45% in size
Procedure, shortened: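 p53RE-bla HCT-116 cells were exposed 16 h at 37 C to compounds with rat liver microsomes (0.5 mg/mL) and NADPH (0.5 mg/mL). Viability was measured in the same wells as ATP content by CellTiter-Glo luminescence.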

[14] = molecular target: Muscarinic acetylcholine receptor M1 (Homo sapiens) (UniProt P11229); assay: Cholinergic receptor muscarinic 1 (CHRM1) small molecule antagonists, cell-based qHTS assay (AID 1963588); note: nearly all actives have a fitted effect of over 40% in size
Procedure, shortened: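 CHRM1-CHO calcium-flux assay, antagonist mode. Cells were seeded 18 h, dye-loaded 1 h at 37 C and given compound for 5 min at RT, then acetylcholine was added at 50nM. FDSS fluorescence was read 3 min; 15 concentrations, three runs.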

[15] = molecular target: Muscarinic acetylcholine receptor M1 (Homo sapiens) (UniProt P11229); assay: Cholinergic receptor muscarinic 1 (CHRM1) small molecule agonists, cell-based qHTS assay (AID 1963589); note: nearly all actives have a fitted effect of over 35% in size
Procedure, shortened: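 Stable CHRM1-CHO cells (human receptor) were incubated 18 h, dye-loaded for 1 h at 37 C and exposed to test compounds for agonist activity, with calcium-dependent fluorescence followed kinetically.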

[16] = molecular target: Beta-2 adrenergic receptor (Homo sapiens) (UniProt P07550); assay: Adrenergic beta2 receptor (ADRB2) small molecule antagonists, cell-based qHTS assay (AID 1963592); note: series mostly up to about 92 µM; nearly all actives have a fitted effect of over 50% in size
Procedure, shortened: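 Cells (CHO, stable ADRB2 overexpression) incubated 18-20hr at 37C; compounds added from DMSO; agonist mix (1nM isoproterenol, 100uM IBMX, 25uM Ro-20-1724) added; 0.5hr RT; d2-cAMP and anti-cAMP-cryptate added; 1hr RT; 665/615 nm read.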

[17] = molecular target: D(2) dopamine receptor (Homo sapiens) (UniProt P14416); assay: Dopamine D2 receptor (DRD2) small molecule agonists, cell-based qHTS assay (AID 1963594); note: nearly all actives have a fitted effect of over 35% in size
Procedure, shortened: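 HEK293 cells stably expressing human DRD2, pre-treated with PDE inhibitor Ro20-1724 (0.1 mM final) and compound 10 min at room temperature, then stimulated with NKH477 (200nM […]) for 30 min. cAMP read by HTRF (665/620 nm).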

[18] = molecular target: 5-hydroxytryptamine receptor 2A (Homo sapiens) (UniProt P28223); assay: 5-hydroxytryptamine receptor 2A (HTR2A) small molecule antagonists, cell-based qHTS assay (AID 1963586); note: nearly all actives have a fitted effect of over 45% in size
Procedure, shortened: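 Antagonist-mode intracellular calcium assay: DOI (4 nM) added after 5 min compound pre-incubation at room temperature to dye-loaded HTR2A-CHO cells. Fluorescence followed for 3 min, sampled every second.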

[19] = cAMP Responsive Elements (CRE) small molecule antagonists, cell-based qHTS assay (AID 1963591; active = well fitted inhibition curve with a large enough effect in the signal ratio in the repeat runs, not every such curve was filed as active; the % refers to the signal ratio)
Procedure, shortened: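 qHTS in CRE-bla HEK 293T cells: compound in DMSO, then 0.25 uM NKH477 (final), 3 h at 37 °C/5% CO2; beta-lactamase FRET read-out after 2 h substrate incubation.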

[20] = molecular target: Beta-2 adrenergic receptor (Homo sapiens) (UniProt P07550); assay: Adrenergic beta2 receptor (ADRB2) small molecule agonists, cell-based qHTS assay (AID 1963593);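 note: CHO cells stably overexpressing human ADRB2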
Procedure, shortened: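 CHO cells stably over-expressing ADRB2 were plated overnight at 37C, then dosed with compounds plus a stimulation mix containing 100uM IBMX and 25uM Ro-20-1724 for 0.5hr at room temperature. cAMP was measured by HTRF competition, 1hr.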

Measured: Potency

Chain of Beta-2 adrenergic receptor (Homo sapiens) (P07550 whole entry, looked up): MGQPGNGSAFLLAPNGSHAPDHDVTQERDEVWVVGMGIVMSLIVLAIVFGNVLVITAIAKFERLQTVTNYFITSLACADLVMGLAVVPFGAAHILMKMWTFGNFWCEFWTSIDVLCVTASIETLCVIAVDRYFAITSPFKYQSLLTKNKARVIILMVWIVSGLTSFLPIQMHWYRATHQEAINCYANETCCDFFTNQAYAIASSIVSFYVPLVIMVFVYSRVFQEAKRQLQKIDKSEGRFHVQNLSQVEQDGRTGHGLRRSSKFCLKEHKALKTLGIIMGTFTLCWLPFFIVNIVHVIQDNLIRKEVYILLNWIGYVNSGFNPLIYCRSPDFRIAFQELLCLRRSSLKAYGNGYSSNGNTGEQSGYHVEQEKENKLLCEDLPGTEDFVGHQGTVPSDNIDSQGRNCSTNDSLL
Chain of D(2) dopamine receptor (Homo sapiens) (P14416 whole entry, looked up): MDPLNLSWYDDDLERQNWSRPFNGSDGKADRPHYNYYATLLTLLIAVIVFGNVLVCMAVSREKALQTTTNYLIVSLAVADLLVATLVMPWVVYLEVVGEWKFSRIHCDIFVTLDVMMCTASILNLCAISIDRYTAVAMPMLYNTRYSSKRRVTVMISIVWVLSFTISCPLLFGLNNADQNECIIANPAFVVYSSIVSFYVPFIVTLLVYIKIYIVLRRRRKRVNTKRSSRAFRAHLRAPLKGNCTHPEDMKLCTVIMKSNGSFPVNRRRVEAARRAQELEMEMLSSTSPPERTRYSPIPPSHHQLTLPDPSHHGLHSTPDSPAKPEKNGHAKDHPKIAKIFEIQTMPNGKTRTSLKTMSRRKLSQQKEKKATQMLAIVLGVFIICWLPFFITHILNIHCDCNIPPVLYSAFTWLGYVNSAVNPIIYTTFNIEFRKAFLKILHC
Chain of Muscarinic acetylcholine receptor M1 (Homo sapiens) (P11229 whole entry, looked up): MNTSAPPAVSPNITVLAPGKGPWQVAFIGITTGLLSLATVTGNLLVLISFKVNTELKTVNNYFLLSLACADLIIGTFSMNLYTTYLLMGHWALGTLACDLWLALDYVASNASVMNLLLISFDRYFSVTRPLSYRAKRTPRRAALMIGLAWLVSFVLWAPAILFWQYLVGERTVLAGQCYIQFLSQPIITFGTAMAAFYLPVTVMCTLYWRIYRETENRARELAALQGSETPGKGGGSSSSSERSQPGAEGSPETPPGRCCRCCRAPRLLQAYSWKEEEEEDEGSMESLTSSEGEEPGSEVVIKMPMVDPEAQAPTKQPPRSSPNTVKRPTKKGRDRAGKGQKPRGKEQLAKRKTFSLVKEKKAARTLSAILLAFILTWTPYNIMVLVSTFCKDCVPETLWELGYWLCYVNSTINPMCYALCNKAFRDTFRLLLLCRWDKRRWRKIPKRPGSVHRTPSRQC
Chain of KiSS-1 receptor (Homo sapiens) (Q969F8 whole entry, looked up): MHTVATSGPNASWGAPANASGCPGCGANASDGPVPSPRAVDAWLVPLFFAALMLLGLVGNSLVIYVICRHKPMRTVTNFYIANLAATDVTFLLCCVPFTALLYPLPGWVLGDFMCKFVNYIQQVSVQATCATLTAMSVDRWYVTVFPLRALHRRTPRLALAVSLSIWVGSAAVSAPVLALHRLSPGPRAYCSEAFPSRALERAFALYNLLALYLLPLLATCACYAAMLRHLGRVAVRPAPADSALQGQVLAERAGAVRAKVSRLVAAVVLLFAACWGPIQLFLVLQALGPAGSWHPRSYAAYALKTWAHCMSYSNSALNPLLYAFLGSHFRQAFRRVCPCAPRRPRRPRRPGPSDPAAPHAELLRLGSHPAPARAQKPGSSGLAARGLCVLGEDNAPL
Chain of 5-hydroxytryptamine receptor 2A (Homo sapiens) (P28223 whole entry, looked up): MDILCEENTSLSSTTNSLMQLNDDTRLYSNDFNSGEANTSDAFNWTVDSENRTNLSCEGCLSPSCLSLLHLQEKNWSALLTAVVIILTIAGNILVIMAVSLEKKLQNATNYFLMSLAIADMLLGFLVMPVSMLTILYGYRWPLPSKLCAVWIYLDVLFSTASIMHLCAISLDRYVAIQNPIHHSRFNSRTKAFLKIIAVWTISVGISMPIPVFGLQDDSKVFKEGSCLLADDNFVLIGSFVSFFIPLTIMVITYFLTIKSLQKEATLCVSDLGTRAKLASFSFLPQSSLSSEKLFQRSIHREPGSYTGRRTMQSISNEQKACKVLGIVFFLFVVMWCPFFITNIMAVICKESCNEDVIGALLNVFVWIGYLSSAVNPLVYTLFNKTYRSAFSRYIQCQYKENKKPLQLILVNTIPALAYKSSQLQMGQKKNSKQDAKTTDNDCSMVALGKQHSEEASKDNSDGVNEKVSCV

CC(C)(C)C(O)C(Oc1ccc(Cl)cc1)n1cncn1 (stereo unspecified)
inactive: [1] | [3] | [4] | [5] | [6] | [7] | [8] | [9] | [10]
active: [2] 68.6 µM

COC1=CC(=O)O[C@@H](/C=C/c2ccc3c(c2)OCO3)C1
not listed: [7] | [9] | [18] | [19] | [20]
inactive: all other assays above

FC(Cl)(Cl)C(F)(Cl)Cl
not listed: [4] | [7] | [8] | [11] | [12] | [20]
inactive: all other assays above

ClCCCCl
not listed: [14] | [16] | [20]
inactive: all other assays above

N#CC(CCc1ccc(Cl)cc1)(Cn1cncn1)c1ccccc1 (stereo unspecified)
not listed: [7] | [9] | [10] | [14] | [16] | [19] | [20]
inactive: all other assays above

CCN(CC)C(=O)[C@@H]1C=C2c3cccc4[nH]cc(c34)C[C@H]2N(C)C1
inactive: [1] | [2] | [11] | [3] | [12] | [4] | [5] | [13] | [6] | [7] | [18]

[CH3][Hg][Cl]
active: [1] 6.09 µM | [2] 2.43 µM | [7] 36.3 µM | [8] 38.8 µM
not listed: [9] | [16]
inactive: all other assays above

O=C1CN=C(c2ccccc2)c2cc(Cl)ccc2N1CC1CC1
not listed: [4] | [7] | [11] | [12] | [16] | [19] | [20]
inactive: all other assays above

c1ccc2c(c1)CCNC2
not listed: [18] | [20]
inactive: all other assays above

Cn1c(CCCC(=O)O)nc2cc(N(CCCl)CCCl)ccc21
not listed: [8] | [19] | [20]
inactive: all other assays above

[Cl][Sb]([Cl])[Cl]
active: [2] 27.3 µM
not listed: [6] | [11] | [12] | [16]
inactive: all other assays above

C=CCOC(=O)c1ccccc1N
active: [2] 6.15 µM
not listed: [4] | [5] | [7] | [11] | [12] | [19] | [20]
inactive: all other assays above

Cc1cc2c3c(c1)C(c1ccccc1)=N[C@@H](NC(=O)c1ccncc1)C(=O)N3CC2
not listed: [6] | [9] | [11] | [12] | [13] | [17] | [19] | [20]
inactive: all other assays above

CCC1(CCC(C)C)C(=O)NC(=O)NC1=O
inactive: [1] | [2] | [5] | [13] | [6] | [9] | [19] | [17] | [10]

S=C=Nc1cccc2ccccc12
active: [1] 27 µM | [2] 15.2 µM
not listed: [8] | [14] | [15] | [18] | [19]
inactive: all other assays above
